# Luciferase inh: inhibitors of firefly (Photinus pyralis) luciferase | P08659 | purified P. pyralis luciferase, luminescence, biochemical | Potency, µM (doses to about 115 µM), most hits filed as inhibitors | hit rate 2.5% among 76,000 | AID 1347043; further: nearly all actives have a fitted effect of over 65% in size
#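 Purified P. pyralis luciferase (10nM final) in 50mM Tris acetate pH 7.5, 10mM Mg acetate, 0.01% Tween-20, 0.05% BSA with 10uM D-luciferin and 10uM ATP. Compounds titrated qHTS. Luminescence imaged on CCD.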
# GPT2 inhibitor: blocks human glutamate pyruvate transaminase 2; AID 1671188; Potency, µM (titrated, usually from 57.7 µM), inactives show at the highest dose activity change, negative = inhibition, usual class: inhibitors; Q8TD30; Recombinant GPT2, coupled pyruvate oxidase/HRP Amplex Red fluorescence; hit rate 0.25% among 100,000; further: nearly all actives have a fitted effect of over 60% in size
#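 GPT2 10ng/uL, a-KG 250uM, L-Ala 2mM, HEPES pH7.5 + 0.0001% Tween; 30 min RT. Then Amplex mix (PO/HRP/ThPP), 30 min RT dark, fluorescence. AOA 50uM used as positive control.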
# HEK293 tox: HEK 293 cell cytotoxicity. Potency, µM (series often up to 115 µM), without a hit: top-dose activity change, negative = cytotoxicity, most hits filed as inhibitors. HEK 293 viability, ATP luminescence (CellTiter-Glo), 48-72 h. hit rate 6.6% among 94,000; further: nearly all actives have a fitted effect of over 60% in size
#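 CellTiter-Glo luminescence (cellular ATP) was read after 48 or 72 hr of compound exposure at 37 degree Celsius. Cells were HEK 293 plated at 250 cells/well.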
# 3T3 cytotox: kills NIH 3T3 cells; NIH 3T3 viability, CellTiter-Glo ATP luminescence, 48-72 h; Potency, µM (highest dose often 96.7 µM), without a hit: at the top dose activity change, negative = cytotoxicity, most hits filed as inhibitors; hit rate 4.3% among 94,000; AID 1345082; further: nearly all actives have a fitted effect of over 55% in size
#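 NIH 3T3 cells at 400 cells/well received 23 nL of compound by pintool and were incubated 48 or 72 h at 37 °C. Viability was read as ATP-coupled CellTiter-Glo luminescence.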
# hNpr1 antagonist: antagonists of human natriuretic peptide receptor Npr1. Potency, µM (top dose mostly 46.3 µM), without a hit: top-dose activity change, negative = inhibition, hits mostly inhibitors. HEK293 hNpr1 GloSensor cGMP, ANP-stimulated luminescence. AID 1347048. hit rate 1.6% among 76,000; calls by dose curve; further: nearly all actives have a fitted effect of over 60% in size
#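 Compound pre-incubated 30 min at room temperature on GloSensor-loaded HEK293 cells stably carrying hNpr1 and the pGS-40F cGMP biosensor. Stimulation uses hNppA at 0.1 nM final; luminescence is taken at baseline and 20 min post-agonist.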
# Active calls of the source: *; i = inactive; ? = inconclusive; · = no result given; ! = a repeat was not active; [ ] = another dose, or the depositor's remark. Shown are actives, neighbours in structure and some others; about 10% of the full set was active somewhere. Unless noted, the call rests on the fitted dose curve; in most records, active means well fitted curve in the direction sought with a large enough effect; inconclusive means small, poorly fitted or top-dose-only effect, or another doubt; inactive means no such curve, though single readings can be large; an effect the other way counts as inactive or inconclusive. On the % scale 0 is the no-effect control and ±100 the full control effect; potency means the concentration at half of the fitted maximal effect.
SMILES,Luciferase inh,GPT2 inhibitor,HEK293 tox,3T3 cytotox,hNpr1 antagonist
CC(C)c1ccc(-n2cc(CN3CCN(C(=O)N(C)C)CC3)cn2)cc1,28µM*,-15%,?,-26%,-30%
O=C([C@@H]1C[C@H](F)CN1S(=O)(=O)Cc1ccc(Cl)cc1)N1CCc2ccccc2C1,i,i,?,16µM*,?
O=C(NCC1CC1)c1nc2c(o1)CCN(Cc1cccc(F)c1)CC2,i,4%[88.5 µM],?,?,?
Cc1cc(C(=O)NCC2CC2)c2c(C3CCCNC3)noc2n1 (stereo not given),·,i,i,0%,·
COc1ccccc1Nc1cnc2ccc(-c3ccccc3OC)nn12,i,3%[88.5 µM],?,?,-9%[70.6 µM]
O=C(c1ccco1)N1CC(Oc2cccc(-c3nc(-c4ccccc4)no3)c2)C1,?,-6%,?,?,-1%
O=C1CC2(CCN(C(=O)C3CCN([S+](=O)([O-])c4cccs4)CC3)CC2)Oc2ccccc2N1,·,i,28µM*,?,·
O=C(c1ccc(F)cc1)N1Cc2[nH]cnc2C[C@H]1c1nc(-c2ccc(Cl)cc2)no1,i,1%[88.5 µM],?,?,-21%[70.6 µM]
Fc1cccc(-c2cnc(Nc3cccnc3)c3c2CCO3)c1,i,i,?,?,5%[70.6 µM]
Cc1cc(F)ccc1NC(=O)C1CCN(C(=O)c2ncn3c2COC(c2ccc(F)cc2)C3)CC1 (stereo not given),?,i,-7%,i,-1%
COCCn1ccc2c(C3=CCOCC3)nc(-c3cccc(C(N)=O)c3)cc21,i,?,?,25µM*,-3%[70.6 µM]
CNc1ccnc(N2CCCC(CO)(Cc3ccc(F)cc3)C2)n1 (stereo not given),i,?,?,?,-4%
O=C(Nc1cc(C2CC2)nn1-c1ccccc1)c1ccccc1Cl,·,-3%,-18%,-14%,·
COCCNC(=O)c1coc(COc2ccc3c(c2)C(c2cccc(F)c2)N(C(=O)C2CC2)CC3)n1 (stereo not given),i,i,?,?,-9%
O=C(NCc1cccc(C(F)(F)F)c1)C1CCCN(c2ccnc3ccnn23)C1 (stereo not given),·,-6%,45µM*,?,·
Cc1noc2c(NCC3CCOCC3)cc(-c3ccc(Cl)cc3)nc12,i,5%[88.5 µM],100µM*,?,1%[70.6 µM]
CN(Cc1cccnc1)Cc1nc(C2(O)CCN(Cc3ccccc3C(F)(F)F)CC2)cs1,i,i,45µM*,?,-21%
COc1ccc(CC(=O)N[C@H]2C[C@@H](c3nc(-c4ccc(OC(F)(F)F)cc4)no3)N(C)C2)cc1,i,?,35µM*,?,?
O=C(c1coc(COc2ccc(F)cc2Cl)n1)N1C[C@H]2CC[C@H]1C2,i,-27%,-21%,?,8%
Cc1ccc(CNC(=O)CCc2ccnc(N3CCCC3)c2)cc1,i,-4%,3%,1%,2%
O=C(NCCc1ccccc1)C1CCCCN1Cc1ccc(-c2ccsc2)cc1 (stereo not given),·,3%,28µM*,?,·
COc1ccc(CN2Cc3cc(NC(=O)c4ccccc4OC)ccc3OCC2=O)c(OC)c1,i,i,40µM*,25µM*,-15%
COc1ccc(-c2ccnc3nc(CCc4ccccc4)nn23)c(F)c1,i,-7%,?,?,5%
O=C(Cc1cccc(Cl)c1)N1CCC2(CC1)CC(c1cccc(C(F)(F)F)c1)=NO2,·,·,28µM*,?,·
CN(C)c1cccc(-c2cnc(Nc3ccc4c(c3)OCCO4)c3c2CCO3)c1,3.5µM*,i,?,-23%[138 µM],?
SMILES,Luciferase inh,GPT2 inhibitor,HEK293 tox,3T3 cytotox,hNpr1 antagonist
C#CCNC(=O)c1cc(-c2ccc(Cl)cc2Cl)c2cccn2n1,·,-2%,-27%,?,·
COC[C@@H]1CCCN1Cc1cn(Cc2ccccc2)nc1-c1cc2ccccc2o1,28µM*,0%,?,?,-10%
Cc1nn(-c2ccc(C(F)(F)F)cc2)c(C)c1[C@@H]1C=C[C@@H](NC(=O)NC(C)C)C1,14µM*,?,35µM*,?,?
CNC(=O)CNC(=O)c1cccc(-c2ccc(C(F)(F)F)cc2)c1,·,i,?,?,·
CO[C@H]1C[C@@H](O)C12CCN(C(=O)CCc1ccc(-c3cccs3)o1)CC2,i,i,25µM*,?,?
COc1ccccc1N1CCCc2ncc(C(=O)NCc3ccccc3)cc21,i,i,-16%[172 µM],?,1%[70.6 µM]
O=C(c1cc(=O)[nH]c2cc(F)ccc12)N1CCCC(CCc2ccc(F)cc2)C1 (stereo not given),i,i[11.5 µM],?,?,?
Cc1noc(-c2cn(C3CCN(C(=O)c4ccc5[nH]ccc5c4)CC3)nn2)n1,i,i,-2%,-24%,0%
C#CCNC(=O)[C@@H]1Cc2cn(CC3CC3)c3cccc(c23)[C@H](CC(C)C)N1,i,0%[88.5 µM],71µM*,45µM*,-13%[70.6 µM]
Cc1ccc(C2Cn3nnc(C(=O)N4CCC(C(=O)NCC(C)C)CC4)c3CO2)cc1 (stereo not given),22µM*,1%,0%,-14%,1%
COC(=O)[C@H](Cc1ccccc1)NC1CCN(c2cccc(NC(=O)CC3CCCC3)c2)CC1,i,i,40µM*,?,?
CC(C)C[C@@H]1N[C@H](C(=O)NCc2ccncc2)Cc2cn(Cc3ccncc3)c3cccc1c23,i,i,50µM*,?,-2%
Cn1c2c(c3ccccc31)CN(C(=O)Nc1ccc(Cl)cc1Cl)CC2,25µM*,i,?,?,-19%
Cc1ccccc1C(=O)N1CCC2(C1)C(=O)N(CCc1ccccc1)c1ccccc12 (stereo not given),i,i,40µM*!,?,-2%
COc1cc(Cl)ccc1C(=O)N1CC(C(=O)N(C)C)C2(CCOCC2)C1 (stereo not given),i,4%,-9%,1%,-12%
O=C(C1CCCO1)N1CCc2c(n(Cc3ccccc3)n(-c3ccccc3)c2=O)C1 (stereo not given),i,0%[88.5 µM],-6%[172 µM],32µM*,2%[70.6 µM]
Cc1cc(-c2cc3c(cn2)CN(Cc2cccc(F)c2)CCN3)ccn1,16µM*,-1%[88.5 µM],71µM*,?,-24%[70.6 µM]
Cc1ccc(-c2cc(O)c3c(c2)CN(C(=O)[C@@H](N)Cc2cnc[nH]2)CCO3)cc1,?,-24%,?,-1%,0%
CCC(C)NC(=O)c1c(C)nc2cnccn12 (stereo not given),·,·,1%[230 µM],-18%[174 µM],·
CC(C)NC[C@H]1COCc2nc3cc(S(C)(=O)=O)ccc3n21,i,1%[88.5 µM],-11%[172 µM],-13%[138 µM],-7%[70.6 µM]

# Compound activity from PubChem.
